# Measured values published in ChEMBL document CHEMBL2218924, “A broad activity screen in support of a chemogenomic map for kinase signalling research and drug discovery” (Biochem J, 2013).
# Experiments:
# [1] = target: T1, Serine/threonine-protein kinase TAO3 (Homo sapiens) (UniProt Q9H2K8); conditions: at 10 µM
# T1 sequence (whole entry): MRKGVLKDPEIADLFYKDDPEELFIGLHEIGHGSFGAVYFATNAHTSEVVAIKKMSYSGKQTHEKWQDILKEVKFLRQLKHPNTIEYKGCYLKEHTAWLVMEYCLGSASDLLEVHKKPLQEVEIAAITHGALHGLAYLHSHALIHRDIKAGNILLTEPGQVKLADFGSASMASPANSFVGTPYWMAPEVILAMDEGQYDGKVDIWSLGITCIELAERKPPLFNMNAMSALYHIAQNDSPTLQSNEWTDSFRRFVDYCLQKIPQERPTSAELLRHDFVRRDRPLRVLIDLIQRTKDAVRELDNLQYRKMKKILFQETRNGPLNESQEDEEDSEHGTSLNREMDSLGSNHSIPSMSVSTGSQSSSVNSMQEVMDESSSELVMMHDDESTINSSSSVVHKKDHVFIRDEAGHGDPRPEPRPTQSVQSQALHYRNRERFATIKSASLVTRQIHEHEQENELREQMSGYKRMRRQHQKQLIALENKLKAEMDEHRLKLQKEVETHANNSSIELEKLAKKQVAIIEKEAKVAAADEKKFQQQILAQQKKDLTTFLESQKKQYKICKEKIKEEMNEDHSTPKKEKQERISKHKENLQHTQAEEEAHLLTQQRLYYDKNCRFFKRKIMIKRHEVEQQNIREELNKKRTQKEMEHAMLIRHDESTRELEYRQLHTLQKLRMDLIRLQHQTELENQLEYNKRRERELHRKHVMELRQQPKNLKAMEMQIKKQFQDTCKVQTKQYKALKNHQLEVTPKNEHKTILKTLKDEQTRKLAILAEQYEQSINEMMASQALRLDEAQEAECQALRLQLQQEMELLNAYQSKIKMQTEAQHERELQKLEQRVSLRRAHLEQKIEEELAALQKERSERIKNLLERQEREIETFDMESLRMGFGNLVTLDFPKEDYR
# [2] = target: T2, Serine/threonine-protein kinase TBK1 (Homo sapiens) (UniProt Q9UHD2); conditions: at 1 µM
# T2 sequence (whole entry): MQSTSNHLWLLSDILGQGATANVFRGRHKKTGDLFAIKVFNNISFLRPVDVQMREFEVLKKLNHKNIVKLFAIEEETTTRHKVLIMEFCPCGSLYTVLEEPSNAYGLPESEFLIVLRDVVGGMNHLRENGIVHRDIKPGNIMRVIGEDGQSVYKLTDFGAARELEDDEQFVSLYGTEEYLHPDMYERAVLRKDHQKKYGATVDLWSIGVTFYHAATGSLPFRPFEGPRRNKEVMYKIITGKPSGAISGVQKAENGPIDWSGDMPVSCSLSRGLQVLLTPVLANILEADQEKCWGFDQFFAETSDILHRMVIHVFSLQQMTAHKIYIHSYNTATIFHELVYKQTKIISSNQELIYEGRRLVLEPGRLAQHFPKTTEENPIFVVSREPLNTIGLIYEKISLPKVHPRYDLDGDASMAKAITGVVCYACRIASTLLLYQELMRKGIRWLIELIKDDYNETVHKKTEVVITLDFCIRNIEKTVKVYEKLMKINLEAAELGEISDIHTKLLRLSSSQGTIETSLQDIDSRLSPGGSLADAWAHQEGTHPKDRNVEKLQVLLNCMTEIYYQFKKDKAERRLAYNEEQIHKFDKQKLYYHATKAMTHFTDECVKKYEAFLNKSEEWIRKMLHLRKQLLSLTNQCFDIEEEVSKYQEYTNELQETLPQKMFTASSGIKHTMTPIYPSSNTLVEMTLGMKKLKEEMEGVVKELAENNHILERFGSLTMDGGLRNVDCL
# [3] = target: T2, Serine/threonine-protein kinase TBK1 (Homo sapiens); conditions: at 10 µM
# [4] = target: T3, TGF-beta receptor type-1 (Homo sapiens) (UniProt P36897); conditions: at 1 µM
# T3 sequence (whole entry): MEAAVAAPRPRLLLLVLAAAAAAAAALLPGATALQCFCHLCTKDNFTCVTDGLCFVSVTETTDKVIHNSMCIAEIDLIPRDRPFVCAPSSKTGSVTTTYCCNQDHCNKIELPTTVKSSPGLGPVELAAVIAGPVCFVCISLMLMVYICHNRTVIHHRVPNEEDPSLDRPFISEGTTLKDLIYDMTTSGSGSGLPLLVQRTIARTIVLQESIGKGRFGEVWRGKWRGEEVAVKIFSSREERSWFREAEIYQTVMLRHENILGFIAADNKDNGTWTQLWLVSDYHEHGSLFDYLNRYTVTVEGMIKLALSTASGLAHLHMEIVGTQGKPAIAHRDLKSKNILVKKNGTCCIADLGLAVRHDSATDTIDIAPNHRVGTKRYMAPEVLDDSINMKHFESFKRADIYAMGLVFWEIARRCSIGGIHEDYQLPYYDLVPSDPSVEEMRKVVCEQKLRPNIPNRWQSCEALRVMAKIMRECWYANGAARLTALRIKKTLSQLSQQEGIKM
# [5] = target: T3, TGF-beta receptor type-1 (Homo sapiens); conditions: at 10 µM
# [6] = target: T4, Inhibitor of nuclear factor kappa-B kinase subunit alpha (Homo sapiens) (UniProt O15111); conditions: at 1 µM
# T4 sequence (whole entry): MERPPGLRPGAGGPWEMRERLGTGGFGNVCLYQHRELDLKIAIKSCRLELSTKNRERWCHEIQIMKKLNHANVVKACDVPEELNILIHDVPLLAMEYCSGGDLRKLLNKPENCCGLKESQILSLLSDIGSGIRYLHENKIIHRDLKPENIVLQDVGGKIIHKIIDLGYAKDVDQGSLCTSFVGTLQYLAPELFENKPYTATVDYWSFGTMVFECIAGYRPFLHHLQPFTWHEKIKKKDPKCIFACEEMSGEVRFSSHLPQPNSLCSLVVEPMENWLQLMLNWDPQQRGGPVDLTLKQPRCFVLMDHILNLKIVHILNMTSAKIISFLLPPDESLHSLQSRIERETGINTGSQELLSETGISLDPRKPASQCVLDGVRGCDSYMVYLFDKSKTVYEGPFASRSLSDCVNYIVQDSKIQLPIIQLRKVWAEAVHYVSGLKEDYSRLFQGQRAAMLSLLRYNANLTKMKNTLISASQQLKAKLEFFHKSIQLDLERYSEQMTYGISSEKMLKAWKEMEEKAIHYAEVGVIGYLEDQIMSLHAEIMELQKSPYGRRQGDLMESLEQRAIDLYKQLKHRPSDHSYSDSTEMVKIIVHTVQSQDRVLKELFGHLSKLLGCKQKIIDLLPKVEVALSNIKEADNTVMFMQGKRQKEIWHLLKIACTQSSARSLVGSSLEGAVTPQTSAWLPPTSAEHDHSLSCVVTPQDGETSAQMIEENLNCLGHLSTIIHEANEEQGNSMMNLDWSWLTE
# [7] = target: T5, Inhibitor of nuclear factor kappa-B kinase subunit beta (Homo sapiens) (UniProt O14920); conditions: at 1 µM
# T5 sequence (whole entry): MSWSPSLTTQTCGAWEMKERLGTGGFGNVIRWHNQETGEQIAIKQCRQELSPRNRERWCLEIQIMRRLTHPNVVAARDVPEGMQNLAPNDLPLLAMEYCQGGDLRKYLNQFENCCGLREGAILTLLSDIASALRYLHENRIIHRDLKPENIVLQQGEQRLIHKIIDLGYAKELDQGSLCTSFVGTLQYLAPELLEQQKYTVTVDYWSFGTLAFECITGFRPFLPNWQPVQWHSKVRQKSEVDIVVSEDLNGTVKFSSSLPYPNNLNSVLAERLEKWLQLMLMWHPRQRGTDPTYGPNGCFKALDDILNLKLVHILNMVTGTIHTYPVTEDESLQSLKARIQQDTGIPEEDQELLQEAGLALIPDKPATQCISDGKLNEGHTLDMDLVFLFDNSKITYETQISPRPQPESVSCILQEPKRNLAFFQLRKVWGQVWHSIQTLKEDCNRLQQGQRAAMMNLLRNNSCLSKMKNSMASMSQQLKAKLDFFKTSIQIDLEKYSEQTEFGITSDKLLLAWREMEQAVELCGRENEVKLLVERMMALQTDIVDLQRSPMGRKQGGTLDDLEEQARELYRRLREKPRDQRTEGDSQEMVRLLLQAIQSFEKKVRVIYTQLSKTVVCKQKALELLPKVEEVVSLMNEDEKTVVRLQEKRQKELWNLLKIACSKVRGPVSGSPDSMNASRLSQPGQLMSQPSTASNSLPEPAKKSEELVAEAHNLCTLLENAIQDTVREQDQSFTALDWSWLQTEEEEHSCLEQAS
# [8] = target: T5, Inhibitor of nuclear factor kappa-B kinase subunit beta (Homo sapiens); conditions: at 10 µM
# [9] = target: Insulin receptor (Homo sapiens) (UniProt P06213); conditions: at 1 µM
# Sequence of Insulin receptor (Homo sapiens) (P06213 28-758 limits assumed): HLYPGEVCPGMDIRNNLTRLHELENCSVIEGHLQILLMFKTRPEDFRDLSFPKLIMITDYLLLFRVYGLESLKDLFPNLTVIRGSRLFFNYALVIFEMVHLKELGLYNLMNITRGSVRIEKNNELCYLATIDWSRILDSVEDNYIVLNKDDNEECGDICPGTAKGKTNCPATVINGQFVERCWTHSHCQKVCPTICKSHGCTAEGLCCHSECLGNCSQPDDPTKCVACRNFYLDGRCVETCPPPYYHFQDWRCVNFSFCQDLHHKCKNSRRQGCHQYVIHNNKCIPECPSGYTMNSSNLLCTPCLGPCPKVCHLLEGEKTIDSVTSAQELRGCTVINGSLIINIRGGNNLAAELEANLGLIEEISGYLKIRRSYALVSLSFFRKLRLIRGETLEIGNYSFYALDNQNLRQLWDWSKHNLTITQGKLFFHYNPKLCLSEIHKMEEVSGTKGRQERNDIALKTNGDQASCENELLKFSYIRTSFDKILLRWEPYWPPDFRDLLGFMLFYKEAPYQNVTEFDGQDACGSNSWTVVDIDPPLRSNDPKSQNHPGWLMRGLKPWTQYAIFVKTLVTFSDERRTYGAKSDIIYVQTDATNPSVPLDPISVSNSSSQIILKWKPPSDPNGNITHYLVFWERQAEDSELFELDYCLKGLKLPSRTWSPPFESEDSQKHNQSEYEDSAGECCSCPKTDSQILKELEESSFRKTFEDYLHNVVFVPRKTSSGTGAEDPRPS
# Sequence of Insulin receptor (Homo sapiens) (P06213 763-1382 limits assumed): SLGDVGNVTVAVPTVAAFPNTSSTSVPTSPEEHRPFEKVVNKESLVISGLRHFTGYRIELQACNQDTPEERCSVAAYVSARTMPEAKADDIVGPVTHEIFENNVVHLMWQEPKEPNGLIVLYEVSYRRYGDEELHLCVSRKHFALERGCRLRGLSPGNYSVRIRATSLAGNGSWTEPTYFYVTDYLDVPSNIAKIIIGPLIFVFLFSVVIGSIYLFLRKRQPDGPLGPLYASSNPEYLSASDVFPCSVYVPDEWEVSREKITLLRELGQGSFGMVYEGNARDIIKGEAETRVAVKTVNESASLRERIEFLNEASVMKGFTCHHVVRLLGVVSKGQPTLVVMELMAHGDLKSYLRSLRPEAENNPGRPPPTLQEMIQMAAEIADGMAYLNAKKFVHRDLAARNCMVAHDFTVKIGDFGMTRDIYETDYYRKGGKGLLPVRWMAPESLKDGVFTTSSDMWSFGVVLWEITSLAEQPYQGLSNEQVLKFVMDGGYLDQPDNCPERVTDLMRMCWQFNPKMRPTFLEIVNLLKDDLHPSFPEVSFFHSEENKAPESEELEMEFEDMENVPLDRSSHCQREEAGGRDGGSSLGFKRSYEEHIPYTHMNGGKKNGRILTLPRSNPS
smiles,measurement,setting,value
COc1cc2ncnc(N3CCN(C(=O)Nc4ccc(Oc5ccccc5)cc4)CC3)c2cc1OC,residual activity,[1],77%
same,residual activity,[2],57%
same,residual activity,[3],53%
same,residual activity,[4],80%
same,residual activity,[5],76%
same,residual activity,[6],103%
same,residual activity,[7],113%
same,residual activity,[8],115%
same,residual activity,[9],115%
